Measured values from the antibiotic and cytotoxicity screens of Wong et al. (2023).
The campaign covered roughly 39,000 compounds. About 3,300 (8.5%) were called active. For the sample, actives were picked, then their nearest neighbours and some compounds at random.

System: HepG2
Assay: cytotoxicity call (relative viability < 0.9)
Details: 10 µM

| SMILES | cytotoxicity call |
| --- | --- |
| C[C@H](CO)N1C[C@H](C)[C@@H](CN(C)Cc2ccc(Cl)c(Cl)c2)Oc2ccc(NC(=O)Cc3cn(C)c4ccccc34)cc2C1=O | inactive |
| CN1CCCC1c1cccnc1.O=C(O)C(O)C(O)C(=O)O.O=C(O)C(O)C(O)C(=O)O (stereo unspecified) | inactive |
| C[C@@H]1CN([C@H](C)CO)C(=O)c2cc(NC(=O)c3ccncc3)ccc2O[C@H]1CN(C)Cc1ccc(-c2ccccc2)cc1 | active |
| C[C@@H]1CN([C@H](C)CO)C(=O)c2cc(NC(=O)Nc3ccc(C(F)(F)F)cc3)ccc2O[C@@H](C)CCCCO[C@@H]1CN(C)CC1CCCCC1 | active |
| COc1ccc(NC(=O)Nc2ccc3c(c2)C(=O)N([C@@H](C)CO)C[C@H](C)[C@@H](CN(C)Cc2ccc(-c4ccccc4)cc2)O3)cc1 | inactive |
| C[C@@H]1CCCCO[C@@H](CN(C)C(=O)NC2CCCCC2)[C@@H](C)CN([C@@H](C)CO)C(=O)c2cc(NC(=O)Nc3ccc4c(c3)OCO4)ccc2O1 | inactive |
| CC(C)(CO)Nc1ncnc(N)c1[N+](=O)[O-] | inactive |
| C[C@@H]1CN([C@H](C)CO)C(=O)c2cc(NC(=O)c3ccccc3)ccc2O[C@@H](C)CCCCO[C@H]1CN(C)C(=O)CCC(F)(F)F | inactive |
| Cc1ccc(S(=O)(=O)Nc2cccc3c2O[C@@H](CN(C)S(=O)(=O)c2ccc(F)cc2)[C@@H](C)CN([C@@H](C)CO)C3=O)cc1 | inactive |
| O=C1c2c(O)cccc2C(C2OC(CO)C(O)C(O)C2O)c2cc(CO)cc(O)c21 (stereo unspecified) | active |
| O=C(O)c1cccnc1 | inactive |
| C[C@@H]1CCCCO[C@@H](CN(C)S(=O)(=O)c2cccs2)[C@@H](C)CN([C@H](C)CO)C(=O)c2cc(NS(=O)(=O)c3ccc(Cl)cc3)ccc2O1 | inactive |
| COc1ccc(S(=O)(=O)N(C)C[C@H]2OCCCC[C@@H](C)Oc3ccc(NC(=O)C4CCCCC4)cc3C(=O)N([C@@H](C)CO)C[C@H]2C)cc1 | inactive |
| C[C@@H]1CN([C@@H](C)CO)C(=O)Cc2cc(NC(=O)Cn3cnnn3)ccc2O[C@H]1CN(C)S(=O)(=O)c1ccccc1 | inactive |
| Cc1ccc(S(=O)(=O)Nc2ccc3c(c2)C(=O)N([C@@H](C)CO)C[C@H](C)[C@@H](CN(C)S(=O)(=O)c2ccc(F)cc2)O3)cc1 | inactive |
| COc1ccc(-c2cc(=O)c3c(O)c(OC)c(OC)c(OC)c3o2)cc1 | active |
| COc1ccc(NC(=O)Nc2ccc3c(c2)C(=O)N([C@@H](C)CO)C[C@@H](C)[C@@H](CN(C)S(=O)(=O)c2ccccc2)OCCCC[C@@H](C)O3)cc1 | inactive |
| Cc1noc(C)c1S(=O)(=O)Nc1ccc2c(c1)C(=O)N([C@@H](C)CO)C[C@@H](C)[C@H](CN(C)C(=O)NC1CCCCC1)O2 | inactive |
| CC(C)CC#Cc1ccc2c(c1)O[C@H](CN(C)C(=O)Cc1ccccn1)[C@@H](C)CN([C@H](C)CO)S2(=O)=O | inactive |
